Growth data for 39 compounds are collected here from PubChem BioAssay (NCI).

The panel holds about 83,000 compounds, 20% with a hit somewhere; the sample as a whole holds those more often.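 Cell lines were cultured in 96-well plates, exposed to a single compound concentration, and assessed for percent growth 48 hours later.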 A number with no mark means an inactive call. Activity calls are given as the source filed them. The calls were made as follows: active = growth percent below 10; inactive = the rest.

The first assay concerns SNB-19 CNS. In words: NCI-60 one-dose screen, 48 h (100 = growth as untreated, 0 = no growth, -100 = all killed). The conditions noted are these: 10 µM unless noted.
Take `O=C(CCCCC(=O)N/N=C\c1ccccc1O)N/N=C\c1ccccc1O`: the growth was 38.9%. On the same count and under the same terms, the figure for `COc1cc(-c2nc(C(=O)NCC(=O)NO)nn2-c2ccc(Cl)cc2)cc(OC)c1OC` is 100%; for `O=c1ccccc(-c2ccc(Br)cc2)c1O` it is 13%. Still for that read-out and setting: then `Cc1cc2nc(NC(=O)CN3CCN(CCN4C(=O)c5cccc6cccc(c56)C4=O)CC3)sc2cc1C`, with 75.3%; and `COc1cc(C(=O)/C=C/c2cccnc2Nc2ccc(Cl)cc2)cc(OC)c1OC`, with -80.5% (active). On the same count and under the same terms, then `COc1ccc(-c2nnc(SCC(=O)c3ccc(Cl)cc3)o2)cc1`, with 101%; and `COc1cc(/C=C/C(=O)Nc2cccnc2Nc2ccc(F)cc2)cc(OC)c1OC`, with 91.1%.

For `O=C1/C(=C/c2ccccc2O)N=C2SCCCN12`, the growth was 90.8%. For the compound `CC(C)(CCCN=C(N)Nc1ccc(Cl)cc1)c1ccc(F)cc1`, the growth is 67.4%. The same measure, in the same setting: then `CCCCC[C@H]1C/C=C2/C(=O)C=C[C@@H]2C/C=C\CCCC(=O)O1`, with 1.16% (active); and `COc1ccc2c(c1)C(=O)/C(=C/c1ccccn1)CC2`, with 76.1%. Take `C=C1C(=O)O[C@H]2[C@H]1CC/C(COC(=O)NCCc1ccc(OC)c(OC)c1)=C\CC[C@@]1(C)O[C@@H]21`: the growth was 90.1%. Same read-out and setting: the figure for `COc1cc(-c2nn(-c3ccc(Br)cc3)cc2C(=O)O)ccc1O` is 103%; for `CCCCCC(=O)Oc1ccc(/C(=C(\C)c2ccc(OC)cc2)c2ccc(OCCN3CCCCC3)cc2)cc1` it is 74.4%. Still for that read-out and setting: the figure for `COC(=O)[C@@H]1CCCN1C(=O)[C@@H]1CCCN1C(=O)[C@H](Cc1ccccc1)NC(=S)Nc1cc(C(F)(F)F)cc(C(F)(F)F)c1` is 33.3%. `CCOc1ccc(C(C)=O)cc1NC(=O)c1cccc(-c2nnn(CC)n2)c1`: the growth is 36.5%. In the case of `O=[N+]([O-])c1ccccc1/C=N\NC(=S)N/N=C/c1ccccc1[N+](=O)[O-]`, the growth was 69%. Still for that read-out and setting: then `O=[N+]([O-])c1ccc2c(c1)Cc1cc(F)ccc1-2`, with 92.5%; and `CC(=O)OC[C@H]1O[C@H](OC(C)=O)[C@H](NC(=O)/C=C/CCl)[C@@H](OC(C)=O)[C@@H]1OC(C)=O`, with 86.8%. As to `CCC#CC[C@H](O)C/C=C1/C(=O)C=C[C@@H]1C/C=C\CCCC(=O)OC`, the growth is 23.8%. As to `CC/C=C\C[C@H](O)C/C=C1/C(=O)C=C[C@@]1(C)C/C=C\CCCC(=O)OC`, the growth was 101%.

As for `CC[N+](CC)=c1sc2c(s1)C(c1ccc(Cl)cc1)Oc1ccc(Cl)cc1-2` (stereo not drawn), the growth was 12%. Same read-out and setting: the figure for `COc1cccc(-c2nc(SCC(=O)Nc3ccc(C(=O)/C=C/c4ccc(OC)c(OC)c4)cc3)[nH]c(=O)c2C#N)c1` is 76.3%; for `COc1ccc(CN2c3ccccc3Oc3ccccc32)cc1O` it is 34.9%; for `C=C1C(=O)O[C@H]2[C@H]1CC/C(C=Nc1ccc(C(F)(F)F)cc1N)=C\CC[C@@]1(C)O[C@@H]21` it is 44%. Turning to `COc1ccc2c(c1)C(=O)/C(=C/c1cccnc1)CC2`, the growth is 88.7%. Still for that read-out and setting: the figure for `Clc1ccc2c(NCCCCNc3nc(N4CCOCC4)nc4ccccc34)ccnc2c1` is 14.7%; for `COc1ccccc1Nc1nc(-c2cc3cccc(C(F)(F)F)c3oc2=O)cs1` it is 26.7%; for `CCc1c(Nc2ccccc2C)nc(N)[nH]c1=O` it is 110%. Same read-out and setting: then `O=c1oc2c(C(F)(F)F)cccc2cc1-c1csc(Nc2ccc(OCCF)cc2)n1`, with 27.7%; and `COc1ccc(CN2c3ccccc3Sc3ccccc32)c(C(F)(F)F)c1`, with 32.7%.

For `COc1cc2c(cc1O)CC[C@@H]1[C@@H]2CC[C@]2(C)[C@@H](OCCN(C)C)CC[C@@H]12`, the growth is 52.4%. For the compound `CCNc1ncnc2c1cnn2C1CCCO1` (stereo not drawn), the growth was 105%.

Take `NC(=NCCCC1(c2ccccc2)CCCC1)Nc1ccc(Cl)cc1`: the growth was 55.9%. Still for that read-out and setting: the figure for `CCOc1ccc(-n2nc(C(=O)Nc3cc(OC)c(OC)c(OC)c3)nc2-c2cc(OC)c(OC)c(OC)c2)cc1` is 82.1%. Still for that read-out and setting: the figure for `COc1ccc(CN2c3ccccc3Sc3ccccc32)cc1O` is 33%; for `NCCNc1nc(Nc2ccc(-c3nc4ccccc4[nH]3)cc2)c2cn[nH]c2n1` it is 66.5%. For `COc1cccc2c1C(=O)c1c(O)c3c(c(O)c1C2=O)C[C@](O)(C(=O)CO)C[C@H]3O[C@@H]1C[C@@H](NC(=O)CCCCCN(C)C2(c3ccc(F)cc3)CC3CCC2C3)[C@H](O)[C@@H](C)O1` (stereo partly drawn), the growth was 10.4%. The same measure, in the same setting: the figure for `CC(O)CN(CC(C)O)c1ccc2c(c1)Cc1cc([N+](=O)[O-])ccc1-2` (stereo not drawn) is 98.9%.

The next assay relates to U251 CNS. The assay is described as above. The conditions noted are these: 10 µM unless noted.
Regarding `O=C(CCCCC(=O)N/N=C\c1ccccc1O)N/N=C\c1ccccc1O`, the growth was 26.4%. Take `COc1cc(-c2nc(C(=O)NCC(=O)NO)nn2-c2ccc(Cl)cc2)cc(OC)c1OC`: the growth is 96.1%. In the case of `Cc1cc2nc(NC(=O)CN3CCN(CCN4C(=O)c5cccc6cccc(c56)C4=O)CC3)sc2cc1C`, the growth was 73.2%. Still for that read-out and setting: the figure for `COc1cc(C(=O)/C=C/c2cccnc2Nc2ccc(Cl)cc2)cc(OC)c1OC` is -95.3% (active); for `COc1ccc(-c2nnc(SCC(=O)c3ccc(Cl)cc3)o2)cc1` it is 99.8%. In the case of `COc1cc(/C=C/C(=O)Nc2cccnc2Nc2ccc(F)cc2)cc(OC)c1OC`, the growth was 70.8%.

For the compound `O=C1/C(=C/c2ccccc2O)N=C2SCCCN12`, the growth is 98.6%. Still for that read-out and setting: the figure for `CC(C)(CCCN=C(N)Nc1ccc(Cl)cc1)c1ccc(F)cc1` is 65.5%. As for `CCCCC[C@H]1C/C=C2/C(=O)C=C[C@@H]2C/C=C\CCCC(=O)O1`, the growth is -78.2% (active).

For the compound `COc1ccc2c(c1)C(=O)/C(=C/c1ccccn1)CC2`, the growth was 69.3%. The same measure, in the same setting: the figure for `C=C1C(=O)O[C@H]2[C@H]1CC/C(COC(=O)NCCc1ccc(OC)c(OC)c1)=C\CC[C@@]1(C)O[C@@H]21` is 76.8%.

Consider `COC(=O)[C@@H]1CCCN1C(=O)[C@@H]1CCCN1C(=O)[C@H](Cc1ccccc1)NC(=S)Nc1cc(C(F)(F)F)cc(C(F)(F)F)c1`, for which the growth is 7.88% (active). Take `CCOc1ccc(C(C)=O)cc1NC(=O)c1cccc(-c2nnn(CC)n2)c1`: the growth was 22.1%. Still for that read-out and setting: the figure for `O=[N+]([O-])c1ccccc1/C=N\NC(=S)N/N=C/c1ccccc1[N+](=O)[O-]` is 62.7%. Take `O=[N+]([O-])c1ccc2c(c1)Cc1cc(F)ccc1-2`: the growth was 93.1%. The same measure, in the same setting: the figure for `CC(=O)OC[C@H]1O[C@H](OC(C)=O)[C@H](NC(=O)/C=C/CCl)[C@@H](OC(C)=O)[C@@H]1OC(C)=O` is 45.1%; for `CCC#CC[C@H](O)C/C=C1/C(=O)C=C[C@@H]1C/C=C\CCCC(=O)OC` it is 0.174% (active); for `CC/C=C\C[C@H](O)C/C=C1/C(=O)C=C[C@@]1(C)C/C=C\CCCC(=O)OC` it is 94.2%. Take `COc1cccc(-c2nc(SCC(=O)Nc3ccc(C(=O)/C=C/c4ccc(OC)c(OC)c4)cc3)[nH]c(=O)c2C#N)c1`: the growth is 85.3%. The same measure, in the same setting: then `COc1ccc(CN2c3ccccc3Oc3ccccc32)cc1O`, with 24%; and `C=C1C(=O)O[C@H]2[C@H]1CC/C(C=Nc1ccc(C(F)(F)F)cc1N)=C\CC[C@@]1(C)O[C@@H]21`, with 14.6%.

Consider `COc1ccc2c(c1)C(=O)/C(=C/c1cccnc1)CC2`, for which the growth was 86.7%. Same read-out and setting: the figure for `COc1ccccc1Nc1nc(-c2cc3cccc(C(F)(F)F)c3oc2=O)cs1` is 9.97% (active); for `CCc1c(Nc2ccccc2C)nc(N)[nH]c1=O` it is 120%.

Turning to `O=c1oc2c(C(F)(F)F)cccc2cc1-c1csc(Nc2ccc(OCCF)cc2)n1`, the growth was 5.11% (active). The same measure, in the same setting: the figure for `COc1ccc(CN2c3ccccc3Sc3ccccc32)c(C(F)(F)F)c1` is 20.6%. Turning to `COc1cc2c(cc1O)CC[C@@H]1[C@@H]2CC[C@]2(C)[C@@H](OCCN(C)C)CC[C@@H]12`, the growth was 27.4%. On the same count and under the same terms, then `CCNc1ncnc2c1cnn2C1CCCO1` (stereo not drawn), with 107%; and `NC(=NCCCC1(c2ccccc2)CCCC1)Nc1ccc(Cl)cc1`, with -26.6% (active); and `CCOc1ccc(-n2nc(C(=O)Nc3cc(OC)c(OC)c(OC)c3)nc2-c2cc(OC)c(OC)c(OC)c2)cc1`, with 85.1%. On the same count and under the same terms, then `COc1ccc(CN2c3ccccc3Sc3ccccc32)cc1O`, with 18.5%; and `NCCNc1nc(Nc2ccc(-c3nc4ccccc4[nH]3)cc2)c2cn[nH]c2n1`, with -55.4% (active); and `COc1cccc2c1C(=O)c1c(O)c3c(c(O)c1C2=O)C[C@](O)(C(=O)CO)C[C@H]3O[C@@H]1C[C@@H](NC(=O)CCCCCN(C)C2(c3ccc(F)cc3)CC3CCC2C3)[C@H](O)[C@@H](C)O1` (stereo partly drawn), with -100% (active).

On to `CC(O)CN(CC(C)O)c1ccc2c(c1)Cc1cc([N+](=O)[O-])ccc1-2` (stereo not drawn), for which the growth is 102%.
